In article PMC5540273 (PLoS ONE, 2017):

Key:
Details in all cases: concentration: 1 μM, replicates: in singlicate; n = 1
[1] = system: RIOK1
[2] = system: RIOK2
[3] = system: RIOK3
[4] = system: RIPK1
[5] = system: RIPK2
[6] = system: RIPK4
[7] = system: RIPK5
[8] = system: ROCK1
[9] = system: ROCK2
[10] = system: ROS1
[11] = system: RPS6KA4(Kin.Dom.1-N-terminal)
[12] = system: RPS6KA4(Kin.Dom.2-C-terminal)
[13] = system: RPS6KA5(Kin.Dom.1-N-terminal)
[14] = system: RPS6KA5(Kin.Dom.2-C-terminal)
[15] = system: T1, RSK1(Kin.Dom.1-N-terminal)
T1 construct: gene RPS6KA1

[16] = system: T2, RSK1(Kin.Dom.2-C-terminal)
T2 construct: gene RPS6KA1

[17] = system: T3, RSK2(Kin.Dom.1-N-terminal)
T3 construct: gene RPS6KA3

[18] = system: T4, RSK2(Kin.Dom.2-C-terminal)
T4 construct: gene RPS6KA3

[19] = system: T5, RSK3(Kin.Dom.1-N-terminal)
T5 construct: gene RPS6KA2

[20] = system: T6, RSK3(Kin.Dom.2-C-terminal)
T6 construct: gene RPS6KA2
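Further: KINOMEscan kinase panel screen.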

Structure (SMILES): CN(c1ccc(NC(=O)Nc2cccc(Cl)c2)cc1)c1ccnc(N)n1.Cl [GW830707]
- %Inh [1]: 0%
- %Inh [2]: 0%
- %Inh [3]: 0%
- %Inh [4]: 0%
- %Inh [5]: 1%
- %Inh [6]: 5%
- %Inh [7]: 0%
- %Inh [8]: 53%
- %Inh [9]: 35%
- %Inh [10]: 12%
- %Inh [11]: 21%
- %Inh [12]: 0%
- %Inh [13]: 4%
- %Inh [14]: 0%
- %Inh [15]: 0%
- %Inh [16]: 0%
- %Inh [17]: 0%
- %Inh [18]: 0%
- %Inh [19]: 0%
- %Inh [20]: 0%

Structure (SMILES): Cc1ccc(NC(=O)c2ccc(Cl)c(Cl)c2)cc1-c1ccc(C(=O)Nc2ccncc2)cc1 [GSK1398460]
- %Inh [1]: 50%
- %Inh [2]: 0%
- %Inh [3]: 53%
- %Inh [4]: 23%
- %Inh [5]: 11%
- %Inh [6]: 6%
- %Inh [7]: 4%
- %Inh [8]: 0%
- %Inh [9]: 0%
- %Inh [10]: 20%
- %Inh [11]: 25%
- %Inh [12]: 0%
- %Inh [13]: 15%
- %Inh [14]: 0%
- %Inh [15]: 24%
- %Inh [16]: 2%
- %Inh [17]: 0%
- %Inh [18]: 22%
- %Inh [19]: 7%
- %Inh [20]: 9%

Structure (SMILES): COC(=O)Nc1nc2cc(Oc3ccc(NC(=O)Nc4cccc(SC)c4)cc3)ccc2[nH]1.Cl [GW697999]
- %Inh [1]: 13%
- %Inh [2]: 0%
- %Inh [3]: 2%
- %Inh [4]: 4%
- %Inh [5]: 29%
- %Inh [6]: 2%
- %Inh [7]: 0%
- %Inh [8]: 82%
- %Inh [9]: 55%
- %Inh [10]: 0%
- %Inh [11]: 3%
- %Inh [12]: 0%
- %Inh [13]: 15%
- %Inh [14]: 0%
- %Inh [15]: 0%
- %Inh [16]: 0%
- %Inh [17]: 0%
- %Inh [18]: 4%
- %Inh [19]: 7%
- %Inh [20]: 0%

Structure (SMILES): COc1cccc(NC(=O)NCCNc2ccnc(Nc3ccc(F)cc3)n2)c1 [GSK1379879]
- %Inh [1]: 31%
- %Inh [2]: 0%
- %Inh [3]: 13%
- %Inh [4]: 13%
- %Inh [5]: 0%
- %Inh [6]: 23%
- %Inh [7]: 0%
- %Inh [8]: 6%
- %Inh [9]: 15%
- %Inh [10]: 0%
- %Inh [11]: 0%
- %Inh [12]: 0%
- %Inh [13]: 0%
- %Inh [14]: 34%
- %Inh [15]: 18%
- %Inh [16]: 0%
- %Inh [17]: 3%
- %Inh [18]: 0%
- %Inh [19]: 3%
- %Inh [20]: 0%

Structure (SMILES): Cc1nn2c(=O)cc(N3CCO[C@H](C)C3)nc2n1Cc1cccc(Cl)c1Cl [GSK2373693]
- %Inh [1]: 39%
- %Inh [2]: 39%
- %Inh [3]: 5%
- %Inh [4]: 2%
- %Inh [5]: 61%
- %Inh [6]: 19%
- %Inh [7]: 0%
- %Inh [8]: 73%
- %Inh [9]: 5%
- %Inh [10]: 0%
- %Inh [11]: 18%
- %Inh [12]: 39%
- %Inh [13]: 19%
- %Inh [14]: 24%
- %Inh [15]: 0%
- %Inh [16]: 4%
- %Inh [17]: 10%
- %Inh [18]: 5%
- %Inh [19]: 26%
- %Inh [20]: 4%

Structure (SMILES): CN1CCN(Cc2ccc(NC(=O)Nc3ccc(N(C)c4ccnc(Nc5ccc(CS(C)(=O)=O)cc5)n4)cc3)cc2)CC1.Cl [GW827654]
- %Inh [1]: 94.1%
- %Inh [2]: 100%
- %Inh [3]: 93.4%
- %Inh [4]: 40%
- %Inh [5]: 34%
- %Inh [6]: 72%
- %Inh [7]: 94.9%
- %Inh [8]: 94.6%
- %Inh [9]: 99.2%
- %Inh [10]: 40%
- %Inh [11]: 39%
- %Inh [12]: 16%
- %Inh [13]: 0%
- %Inh [14]: 0%
- %Inh [15]: 75%
- %Inh [16]: 15%
- %Inh [17]: 0%
- %Inh [18]: 46%
- %Inh [19]: 42%
- %Inh [20]: 25%

Structure (SMILES): Nc1cccc(-c2ccc3c(N)n[nH]c3c2)c1 [GSK2193613]
- %Inh [1]: 93.9%
- %Inh [2]: 64%
- %Inh [3]: 55%
- %Inh [4]: 0%
- %Inh [5]: 0%
- %Inh [6]: 49%
- %Inh [7]: 0%
- %Inh [8]: 42%
- %Inh [9]: 48%
- %Inh [10]: 17%
- %Inh [11]: 12%
- %Inh [12]: 8%
- %Inh [13]: 35%
- %Inh [14]: 0%
- %Inh [15]: 13%
- %Inh [16]: 1%
- %Inh [17]: 1%
- %Inh [18]: 6%
- %Inh [19]: 7%
- %Inh [20]: 8%

Structure (SMILES): O=C(Nc1n[nH]c2cc(-c3cccs3)ccc12)C1CC1 [SB-731284]
- %Inh [1]: 85%
- %Inh [2]: 18%
- %Inh [3]: 82%
- %Inh [4]: 59%
- %Inh [5]: 4%
- %Inh [6]: 10%
- %Inh [7]: 48%
- %Inh [8]: 31%
- %Inh [9]: 32%
- %Inh [10]: 0%
- %Inh [11]: 0%
- %Inh [12]: 11%
- %Inh [13]: 0%
- %Inh [14]: 0%
- %Inh [15]: 8%
- %Inh [16]: 0%
- %Inh [17]: 41%
- %Inh [18]: 0%
- %Inh [19]: 0%
- %Inh [20]: 0%
